test system: SRMS; details: concentration: 1 μM, replicates: in singlicate; n = 1
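Note: KINOMEscan kinase panel screen.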

| Compound | %Inh [%] |
| --- | --- |
| c1ccc(-c2n[nH]cc2Nc2ccnc3ccccc23)nc1 [GW694077] | 0 |
| Oc1cc(Nc2ccnc3cc(I)ccc23)ccc1F [GW552771] | 0 |
| COc1ccc(Nc2nccc(N3CCC(NC(=O)Nc4cccc(OC)c4)C3)n2)cc1 (centres unmarked) [GSK1379742] | 0 |
| COc1cc(Nc2nccc(-c3c(-c4cccc(NC(=O)c5c(F)cccc5F)c4)nn4ccccc34)n2)cc(OC)c1OC [GSK323521] | 0 |
| c1ccc(-c2cnc3nccnn23)cc1 [AH20685] | 0 |
| C[C@@H](Oc1cc(-n2cnc3cc(-c4ccnc(NCCS(C)(=O)=O)c4)ccc32)sc1C(N)=O)c1ccccc1Cl [GSK907232] | 0 |
| COc1cc(Nc2ncc3c(C)nc(-c4cc5ccccc5[nH]4)n3n2)cc(OC)c1OC [GW869516] | 13 |
| Cl.c1ccc(-c2ccc3c(Nc4ccc5[nH]ncc5c4)ccnc3c2)nc1 [GW440137] | 0 |
| Cl.c1ccc(-c2ccc3c(Nc4ccc5[nH]ccc5c4)ccnc3c2)nc1 [GW440138] | 0 |
| Cl.NC(=O)c1cccc(Nc2nccc(Nc3ccc(Oc4c(Cl)cccc4Cl)c(Cl)c3)n2)c1 [GW659009] | 19 |
| O=C(Nc1ccccc1F)NC1CCN(c2ccnc(Nc3ccc(F)cc3)n2)CC1 [GSK1379800] | 0 |
| COc1ccc(-c2coc3ccc(-c4nnc(SCc5ccc(OC)c(C(F)(F)F)c5)o4)cc23)cc1 | 0 |
| Clc1ccc(-c2nn3ncccc3c2-c2ccnc(Nc3ccc4c(c3)OCCO4)n2)cc1 [GW829116] | 13 |
| CC(C)c1nc(-c2cccc(NS(=O)(=O)c3c(F)cccc3F)c2F)c(-c2ccnc(Nc3ccc(N4CCOCC4)nc3)n2)s1 [GSK2008607] | 99.5 |
| C[C@@H]1CC[C@@H](C(=O)Nc2ccccc2)CN1c1cc(-c2ccc3c(N)n[nH]c3c2)nc(N)n1 [GSK2286062] | 0 |
| COc1ccc(CNC(=O)NC2CCN(c3ccnc(Nc4ccc(F)cc4)n3)CC2)cc1 [GSK1379788] | 0 |

test system: SRPK1; details: concentration: 1 μM, replicates: in singlicate; n = 1

| Compound | %Inh [%] |
| --- | --- |
| c1ccc(Oc2ccc(Nc3ccnc4cc(-c5ccc(CNCCN6CCOCC6)o5)ccc34)cc2)nc1 [GW567145] | 0 |
| Cn1cc(-c2[nH]c3cc(NC(=O)[C@H](N)C4CCCCC4)cc4c3c2C=NNC4=O)cn1 | 99 |
| O=C(Nc1cccc(-c2nn3ccccc3c2-c2ccnc(Nc3cccc(F)c3)n2)c1)c1c(F)ccc(F)c1Cl [GSK357952] | 45 |
| Cc1ccc(C)c(NC(=O)NC2CCN(c3ccnc(Nc4ccc(F)cc4)n3)C2)c1 (centres unmarked) [GSK1379720] | 24 |
| O=C(Nc1n[nH]c2cc(-c3ccoc3)ccc12)C1CC1 [SB-738481] | 48 |
| COc1cccc(C(=O)Nc2cccc(Oc3ccc4nc(NC(=O)C5CC5)cn4n3)c2)c1 | 40 |
| Cc1ccc(S(=O)(=O)Nc2ccc(Nc3nccc(Nc4cccc5[nH]ncc45)n3)cc2)cc1 [GSK581271] | 51 |
| CN(C)Cc1ccc(-c2ccc3c(Nc4ccc(Oc5ccccn5)cc4)ccnc3c2)o1 [GW567148] | 0 |
| Nc1ncc(-c2ccc3nccc(-c4ccncc4)c3c2)cc1S(=O)(=O)N1CCOCC1 [GSK1627798] | 0 |
| CC(=O)Nc1nc2cnc(Nc3cc(NC(=O)c4cccc(C5(C#N)CC5)c4Cl)ccc3C)nc2s1 | 39 |
| Cl.Cl.NCC(NC(=O)c1cc(-c2ccccc2)c(-c2ccnc3[nH]ccc23)s1)c1ccccc1 (centres unmarked) [GSK1321561] | 53 |
| COc1cccc(C2=C(Nc3ccc(Cl)c(C(=O)O)c3)C(=O)NC2=O)c1 [SB-390769] | 13 |
| O=c1[nH]cc(-c2ccc(N3CCOCC3)cc2)c2sc(-c3cn[nH]c3)cc12 [GSK2276055] | 17 |
| Cn1cc(-c2ccc3c(c2)CCN3C(=O)Cc2cccc(F)c2)c2c(N)ncnc21 [GSK2603358] | 0 |
| CN1CCN(CCCNc2nccc(-c3c(-c4ccc(F)cc4)nn4cc(C(F)(F)F)ccc34)n2)CC1 [GW621581] | 26 |
| Cc1ccc(C(=O)Nc2ccc(Nc3ccnc4cc(-c5nccs5)ccc34)cc2O)cc1.Cl [GW494702] | 12 |
| CC(C)(C)c1ccc2nccc(Nc3cccc(O)c3)c2c1 [GW856795] | 0 |
| Nc1n[nH]c2cnc(-c3ccccc3)cc12 [SB-642124] | 22 |
| CCc1ccc(-c2ccc3c(c2)-c2c(cnn2C)S(=O)(=O)N3C)cc1 | 0 |

| Compound | %Inh [%] |
| --- | --- |
| O=C(Nc1n[nH]c2nc(-c3ccc(O)cc3)ccc12)C1CC1 [SB-710363] | 20 |
| CC(=O)N1CCN(c2ccc(Nc3nccc(-c4sc(C(C)C)nc4-c4cccc(NS(=O)(=O)c5cccc(Cl)c5)c4)n3)cn2)CC1 [GSK1660437] | 44 |
| c1ccc(-c2n[nH]cc2Nc2ccnc3ccccc23)nc1 [GW694077] | 69 |
| Oc1cc(Nc2ccnc3cc(I)ccc23)ccc1F [GW552771] | 21 |
| COc1ccc(Nc2nccc(N3CCC(NC(=O)Nc4cccc(OC)c4)C3)n2)cc1 (centres unmarked) [GSK1379742] | 12 |
| COc1cc(Nc2nccc(-c3c(-c4cccc(NC(=O)c5c(F)cccc5F)c4)nn4ccccc34)n2)cc(OC)c1OC [GSK323521] | 0 |
| c1ccc(-c2cnc3nccnn23)cc1 [AH20685] | 20 |
| C[C@@H](Oc1cc(-n2cnc3cc(-c4ccnc(NCCS(C)(=O)=O)c4)ccc32)sc1C(N)=O)c1ccccc1Cl [GSK907232] | 84 |
| COc1cc(Nc2ncc3c(C)nc(-c4cc5ccccc5[nH]4)n3n2)cc(OC)c1OC [GW869516] | 9 |
| Cl.c1ccc(-c2ccc3c(Nc4ccc5[nH]ncc5c4)ccnc3c2)nc1 [GW440137] | 31 |
| Cl.c1ccc(-c2ccc3c(Nc4ccc5[nH]ccc5c4)ccnc3c2)nc1 [GW440138] | 38 |
| Cl.NC(=O)c1cccc(Nc2nccc(Nc3ccc(Oc4c(Cl)cccc4Cl)c(Cl)c3)n2)c1 [GW659009] | 37 |
| O=C(Nc1ccccc1F)NC1CCN(c2ccnc(Nc3ccc(F)cc3)n2)CC1 [GSK1379800] | 11 |
| COc1ccc(-c2coc3ccc(-c4nnc(SCc5ccc(OC)c(C(F)(F)F)c5)o4)cc23)cc1 | 8 |
| Clc1ccc(-c2nn3ncccc3c2-c2ccnc(Nc3ccc4c(c3)OCCO4)n2)cc1 [GW829116] | 0 |
| CC(C)c1nc(-c2cccc(NS(=O)(=O)c3c(F)cccc3F)c2F)c(-c2ccnc(Nc3ccc(N4CCOCC4)nc3)n2)s1 [GSK2008607] | 38 |
| C[C@@H]1CC[C@@H](C(=O)Nc2ccccc2)CN1c1cc(-c2ccc3c(N)n[nH]c3c2)nc(N)n1 [GSK2286062] | 25 |
| COc1ccc(CNC(=O)NC2CCN(c3ccnc(Nc4ccc(F)cc4)n3)CC2)cc1 [GSK1379788] | 0 |

Source: paper PMC5540273 (PLoS ONE, 2017)
